Screening data (PubChem BioAssay)
Hits are enriched below; roughly 3% of the tested compounds scored in any of these assays.
SUMO Mot1 rescue = inhibitors of SUMOylation pathway: yeast Mot1-301 growth rescue; S. cerevisiae Mot1-301 growth rescue, ATP luminescence, 38.5C; percent above DMSO median, 100 means doubled; growth rescue, % at 18.8 µM; actives 1% (n = 320,000);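 active = every valid replicate shows activation above 250% relative to neutral control wells; inactive = the rest, any valid replicate at or below 250%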
NALP1 inh = NALP1 inhibition. AID 2071. S. cerevisiae NALP1/ASC/caspase-1 growth, X-gal OD620, 72 h. inhibition, % at 10 µM. actives 0.61% (n = 280,000); in the data active = inhibition mostly above about 24%, no sharp cut-off; inactive = mostly below about 32%
CHT inh = human CHT choline transport inhibition; Q9GZV3; CHT-expressing cells, membrane potential dye, choline response; stronger effect = lower value; B-score at 10 µM; actives 0.86% (n = 310,000); AID 488975;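 active = B-score over 3 SD under the library average, and starting fluorescence ratio not unusually high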;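 also: choline stimulus applied at its EC90 after an EC20 pre-addition; B-score computed on integrated fluorescence ratio after choline addition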
Target sequence (Q9GZV3 whole entry, looked up): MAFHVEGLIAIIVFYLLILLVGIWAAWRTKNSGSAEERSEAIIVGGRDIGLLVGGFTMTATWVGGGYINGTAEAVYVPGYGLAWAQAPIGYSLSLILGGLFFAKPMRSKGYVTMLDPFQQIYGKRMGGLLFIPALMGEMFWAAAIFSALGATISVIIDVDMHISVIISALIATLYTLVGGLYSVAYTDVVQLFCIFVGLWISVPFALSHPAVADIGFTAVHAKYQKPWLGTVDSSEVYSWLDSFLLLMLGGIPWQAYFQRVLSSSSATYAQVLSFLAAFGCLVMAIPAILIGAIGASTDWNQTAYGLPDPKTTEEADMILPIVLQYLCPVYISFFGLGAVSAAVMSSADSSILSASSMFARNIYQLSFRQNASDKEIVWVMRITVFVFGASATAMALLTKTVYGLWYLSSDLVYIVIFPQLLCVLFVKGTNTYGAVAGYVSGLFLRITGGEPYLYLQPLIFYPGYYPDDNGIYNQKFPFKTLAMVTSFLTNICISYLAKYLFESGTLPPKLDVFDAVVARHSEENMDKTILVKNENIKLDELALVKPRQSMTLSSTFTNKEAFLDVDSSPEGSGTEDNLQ
Bfl-1 A1 inh = inhibitors of the anti-apoptotic protein A1, read as caspase activation. MEF A1-2A-BIM cells, Caspase-Glo 3/7 luminescence, 3 h; percent of clofoctol response, vehicle zero. caspase activation, % (no concentration beside the values). actives 0.066% (n = 330,000). AID 2462;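 active = over half of replicate activation scores above 10%, or exactly half above 10 with the replicate mean above 10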
CHT PAM = human CHT allosteric activation | Q9GZV3 | CHT-expressing cells, membrane potential dye, choline EC20; stronger effect = higher value; LV-AA mutant CHT in HEK293 cells | B-score at 10 µM | actives 0.49% (n = 310,000) | AID 488977;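 active = initial fluorescence not abnormally high and integrated response B-score, plate-corrected, over 3 SD above library mean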
NLRP3 yeast inh = blocks the NALP3 inflammasome reconstituted in yeast; Yeast reconstituted NLRP3/ASC/caspase-1, beta-gal luminescence, 24 h; inhibition, % at 10 µM; actives 0.39% (n = 330,000); AID 2825;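 active = inhibition of 50% or more; inactive = inhibition below 50%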
Large screens that a line does not name were inactive.

CC1CCc2nc(NC(=O)C3CCCO3)sc2C1 (centres undefined)	NALP1 inh 33
CCc1cccc(C)c1NC(=O)CN1CCN(S(=O)(=O)c2ccc(C(C)(C)C)cc2)CC1	none (no result: NALP1 inh)
CCn1c(SCC(=O)Nc2nc3ccccc3s2)nnc1-c1ccc(OC)cc1	SUMO Mot1 rescue 343
O=C(CN(C(=O)c1csnn1)c1ccc(Cl)cc1)NCCc1ccccc1	none
CCc1nnc(NC(=O)CSc2nnc(-c3ccc(S(=O)(=O)N(CC)CC)cc3)n2CC)s1	none
Cn1c(=O)c2c(nc(N3CCCCCC3)n2CCSc2nc3ccccc3o2)n(C)c1=O	SUMO Mot1 rescue 423 (no result: Bfl-1 A1 inh)
COc1ccc(CCNC(=O)c2ccc3c(c2)N(Cc2ccc(F)cc2)CCS3)c(OC)c1	Bfl-1 A1 inh inconclusive
COc1ccccc1NC(=O)CCSc1nc(C)cs1	none (no result: NALP1 inh)
Cc1ccc(-n2nc3c(=O)n(CC(=O)NC4CCCCCC4)nc(C)c3c2C)cc1	none
CSCC[C@H](NS(=O)(=O)c1ccc(C(C)=O)cc1)c1nnc2ccccn12	none
CC(C)NCCCCOc1ccc(Br)cc1Cl	NALP1 inh 28
CCOc1ccc(NC(=O)CSc2nccn(-c3ccc4c(c3)OCCO4)c2=O)cc1	none (no result: NALP1 inh)
COc1cccc(CNC(=O)CCS(=O)(=O)c2cccc3nonc23)c1	SUMO Mot1 rescue 286
CCOc1ccccc1N1CCN(S(=O)(=O)c2ccc(F)c(F)c2)CC1	NALP1 inh 40
N#Cc1ccc(C(=O)OCC(=O)NC(=O)NCc2ccccc2)cc1	none (no result: SUMO Mot1 rescue, NALP1 inh, CHT inh, Bfl-1 A1 inh, CHT PAM)
CCOc1ccccc1NC(=S)NC(=O)C1CC1	NALP1 inh 26
[N-]=[N+]=NC[C@H](Cc1ccccc1)N1CC[C@@H](O)CCC1=O	none
COC(=O)N/N=C/c1cc(C)n(-c2ccc(F)cc2)c1C	none
CCOC(=O)COc1ccc2ccccc2c1/C=C/[N+](=O)[O-]	NALP1 inh 79 (no result: NLRP3 yeast inh)
CC(=O)Nc1ccc(NC(=S)NC(=O)C2CCCC2)cc1	NALP1 inh 32
CCOc1ccccc1CN1CCN(CC2CC2)CC1CCO (centres undefined)	none
CSCC[C@H](NC(=O)OC(C)(C)C)C(=O)N1CCC(C(=O)N[C@@H](C)C(=O)NC(C)c2ccccc2)CC1 (some centres undefined)	none
Nc1cc(-c2ccccc2)nn1Cc1ccccc1	none
O=C(CN(Cc1ccc2c(c1)OCO2)C(=O)CNC(=O)c1ccco1)NC1CCCCC1	SUMO Mot1 rescue 335, Bfl-1 A1 inh inconclusive
Cc1cc(NS(=O)(=O)c2ccc(NC(=O)/C=C/c3ccco3)cc2)nc(C)n1	NALP1 inh 38
Cc1cc([N+](=O)[O-])cc2c1-c1ncccc1C2=Nc1ccccc1	none
COc1cccc(CC2(CO)CCCN(Cc3ccc(OC)c(C)c3OC)C2)c1 (centres undefined)	none
Cc1ccc(NS(=O)(=O)c2sc3ccc(Cl)cc3c2C)cc1	SUMO Mot1 rescue 665
COc1ccc(OC)c(S(=O)(=O)N2CCCC(C(=O)N3CCCCCC3)C2)c1 (centres undefined)	none
COc1ccc(/C=N\Nc2ccccc2[N+](=O)[O-])c(C(=O)O)c1OC	SUMO Mot1 rescue 974
COc1ccc(C[C@H]2CN3C(=NC[C@@H]3Cc3ccccc3)N2C[C@H](C)NC(=O)CCC2CCCCC2)cc1	none (no result: SUMO Mot1 rescue, CHT inh, Bfl-1 A1 inh, CHT PAM)
O=C(COC(=O)CCCSc1nc2ccccc2[nH]1)Nc1cccc(F)c1	none
O=C(O)c1ccc(-c2ccccn2)s1	none
COc1cccc(CCNC(=O)CC2C(=O)NCCN2CC(C)(C)C)c1 (centres undefined)	SUMO Mot1 rescue 551
CCS(=O)(=O)N1CCC(C(=O)NCc2cccnc2)CC1	none
COc1cc(OC)cc(C(=O)O/N=C(\N)c2cccc(C)c2)c1	NALP1 inh 43
Cc1onc(-c2ccccc2Cl)c1C(=O)N1CCN(c2nc3ccccc3s2)CC1	NALP1 inh 34
Cc1cc(C(=O)Nc2cccc3c2O[C@@H](CN(C)S(C)(=O)=O)[C@H](C)CN([C@@H](C)CO)C3=O)n(C)n1	none (no result: SUMO Mot1 rescue, NALP1 inh, CHT inh, Bfl-1 A1 inh, CHT PAM)
CCOC(=O)c1ccc(N2C(=O)CC(N3CCCC(C)C3)C2=O)cc1 (centres undefined)	NALP1 inh 105
COc1cc2c(cc1OC)/C(=C/C(=O)c1ccc(F)cc1)NCC2	none
Brc1ccc(/C=N/Nc2ncnc3c2cnn3Cc2ccccc2)cc1	NALP1 inh 30
Cc1cc(C)c(S(=O)(=O)NCc2ccc3c(c2)OCO3)cc1C	none
CN(C)c1ccc(/C=C/c2ccc3c4ccccc4ccc3[n+]2-c2ccccc2)cc1	none (no result: SUMO Mot1 rescue, CHT inh, Bfl-1 A1 inh, CHT PAM, NLRP3 yeast inh)
CCCc1cc(NCCCn2ccnc2)n2nc(C)c(-c3ccccc3)c2n1	CHT inh -7.1
CC(C)CC(NC(=O)c1ccc(Cl)cc1Cl)C(=O)O (centres undefined)	SUMO Mot1 rescue 271
O=C(c1ccc(F)cc1)C1CCN(C(=S)NCC2CCCO2)CC1 (centres undefined)	none
O=C(NCCCN1CCOCC1)c1ccc(CS(=O)(=O)Cc2ccccc2Cl)o1	NALP1 inh 29
O=C(O)c1ccc(Cl)c(S(=O)(=O)Nc2ccccc2C(=O)Nc2ccc(Cl)cc2)c1	none
Cc1ccc(S(=O)(=O)CCC(=O)Nc2nnc(-c3ccccc3S(C)(=O)=O)o2)cc1	none (no result: NALP1 inh)
CN1CCN(C(=O)CSc2nc(-c3cccs3)cc(-c3cccs3)c2C#N)CC1	none (no result: NLRP3 yeast inh)
CCCCN(CCCC)Cc1cc2ccccc2c2c1COC2	NALP1 inh 44
O=C(Nc1ccc(Cl)cc1)c1ccc(OCC2CCCO2)cc1 (centres undefined)	NALP1 inh 35
Cc1ccccc1CCNC(=O)C1CCN(S(=O)(=O)c2ccc(-n3cnnn3)cc2)CC1	NALP1 inh 31 (no result: SUMO Mot1 rescue, CHT inh, Bfl-1 A1 inh, CHT PAM, NLRP3 yeast inh)
COc1ccc(S(=O)(=O)N(CCCN2CCOCC2)Cc2cccc3ccccc23)cc1	NALP1 inh 39
Cc1cccc(NC(=O)C2CC(=O)n3cnnc3S2)c1 (centres undefined)	NALP1 inh 40 (no result: SUMO Mot1 rescue)
O=C(COC(=O)c1ccccc1NC(=O)c1ccccc1)c1ccc([N+](=O)[O-])cc1	CHT PAM 6.4
CC(C)c1ccccc1OCC(=O)NN1C(=O)c2ccccc2C1=O	NALP1 inh 42
CCOC(=O)C1CCCN(Cc2nc(CC3CC3)no2)C1 (centres undefined)	SUMO Mot1 rescue active (no result: NALP1 inh)
Cc1ccc(OC(=O)c2ccc(Cl)c([N+](=O)[O-])c2)cn1	none
CCN(CC)C(=O)c1sc(NC(=O)Cc2ccc(OC)cc2)c(C#N)c1C	NALP1 inh 43
O=C(C1CCCN(C2CC(=O)N(c3ccc(Cl)cc3)C2=O)C1)N1CCCC1 (centres undefined)	SUMO Mot1 rescue 266
Cc1ccc(OCCCCNC2CCCC(C)C2C)c(C)c1 (centres undefined)	NALP1 inh 30
CC(NC(=O)COC(=O)COc1cccc2c1OC(C)(C)C2)c1ccccc1 (centres undefined)	none
COc1ccccc1N1CCN(S(=O)(=O)c2ccc(F)cc2)CC1	none
